The source of these data is PubChem BioAssay (EPA / NIEHS).

Each structure is given as a SMILES string. Active and inactive are the calls of the source. The calls were made as follows: active = hit-call score of the fitted dose curve at least 0.9, where 1 is the maximum; inactive = score below 0.9.

Sequence of Retinoic acid receptor alpha (Homo sapiens) (P10276 whole entry, looked up): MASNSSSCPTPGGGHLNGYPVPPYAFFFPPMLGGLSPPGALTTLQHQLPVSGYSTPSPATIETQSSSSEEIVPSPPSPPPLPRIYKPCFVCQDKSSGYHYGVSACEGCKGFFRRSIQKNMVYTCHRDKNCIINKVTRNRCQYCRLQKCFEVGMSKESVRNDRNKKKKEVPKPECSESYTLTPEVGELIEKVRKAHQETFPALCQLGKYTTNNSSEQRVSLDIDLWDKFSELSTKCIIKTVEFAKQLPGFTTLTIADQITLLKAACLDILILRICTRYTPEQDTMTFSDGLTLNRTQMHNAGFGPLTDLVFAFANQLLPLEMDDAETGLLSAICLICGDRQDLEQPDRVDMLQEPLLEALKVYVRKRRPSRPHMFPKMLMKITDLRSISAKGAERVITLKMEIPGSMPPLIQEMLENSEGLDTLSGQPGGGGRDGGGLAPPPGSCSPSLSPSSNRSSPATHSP

The target of the test is Retinoic acid receptor alpha (Homo sapiens) (UniProt P10276). The test is described as follows: ATG_DR5_RAR_CIS: Attagene CIS-FACTORIAL HepG2 Assay for human Retinoic Acid Receptor Alpha (RARE), DR5 submotif (AID 2282934).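 As to AC50: reporter responds to endogenous RAR alpha beta and gamma in HepG2 not RARA alone.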 The settings on record: HepG2 Attagene cis-factorial RARE DR5 reporter, mRNA; actives raise or lower the signal. The procedure:
ATG_CIS is a cell-based, multiplexed-readout assay that uses HepG2, a human liver cell line, with measurements taken at 24 hours after chemical dosing in a 24-well plate.ATG_DR5_RAR_CIS is one of 52 assay component(s) measured or calculated from the ATG_CIS assay. It is designed to make measurements of mRNA induction, a form of inducible reporter, as detected with fluorescence intensity signals by Reverse transcription polymerase chain reaction (RT-PCR) and Capillary electrophoresis technology.Data from the assay component ATG_DR5_RAR_CIS was analyzed into 1 assay endpoint. This assay endpoint, ATG_DR5_CIS, was analyzed with bidirectional fitting relative to DMSO as the negative control and baseline of activity. Using a type of inducible reporter, measures of mRNA for gain or loss-of-signal activity can be used to understand the reporter gene at the transcription factor-level as they relate to the gene RARA and RARB and RARG. Furthermore, this assay endpoint can be referred to as a primary readout, because this assay has produced multiple assay endpoints where this one serves a reporter gene function. To generalize the intended target to other relatable targets, this assay endpoint is annotated to the nuclear receptor intended target family, where the subfamily is non-steroidal.
Human liver HepG2 cells are transiently transfected with multiple reporter transcription units (MRTUs) in 6-well plates using FuGene 6 reagent (Roche; 3 ml FuGene/1 mg DNA). The MRTU constructs are regulated by a cis-regulating element (promoter). […] A major difference between the CIS and TRANS system is that in CIS activities of endogenous TFs are measured, whereas the TRANS assay evaluates changes in activities of exogenous, chimeric NR-Gal4 proteins. […] At the end of 24 hour incubation, total RNA was isolated using TriZol reagent (Invitrogen). The isolated RNA is then reverse-transcribed using oligo(dT) primer and Mo-MLV reverse transcriptase (Invitrogen) with DNAse I (Ambion) treatment for 30 min. The one-tenth of the produced cDNA was amplified by PCR using Taq DNA polymerase (Invitrogen) and two reporter sequence-specific primers. The PCR products were fluorescently labeled by primer extension with 6-arboxyfluorescein (6-FAM) 5'-labeled reporter sequence-specific primer (2 min at 95 C, 20 s at 68 C and 10 min at 72 C) and these products were digested with 5U of HpaI (New England Biolabs) for 2h at 37 C. The fragments were purified using Qiaquick PCR columns (Qiagen), analyzed on an ABI 3130xL genetic analyzer (Applied Biosystems) with peak positions identified by using a set of X-rhodamine (ROX)-labeled MapMarker1000 molecular weight standards (BioVentures). The raw capillary electrophoresis data was processed using Attagraph software (Attagene).
Take `O=C(OCCCCCOC(=O)c1ccccc1)c1ccccc1`: the molecule was classed as inactive.
As to `Cc1oc(-c2ccccc2)nc1CCOc1cccc2c1ccn2CCC(=O)O`, the molecule was called inactive.
Regarding `COc1cccc2c1C(=O)c1c(O)c3c(c(O)c1C2=O)C[C@@](O)(C(=O)CO)C[C@@H]3O[C@H]1C[C@H](N)[C@H](O)[C@H](C)O1`, the outcome was inactive.
Same read-out and setting: for `CCCCCCCCCCCCCCCC` the value was “inactive”; for `C=CCOC(=O)c1ccccc1C(=O)OCC=C`, “inactive”.
Consider `CC(=O)OCCOCCOCCOC(C)=O`, for which the molecule was called inactive.
`C=CCc1ccc(O)c(OC)c1`: the call was inactive.
The same measure, in the same setting: for `CCCCCC(=O)O` the value was “inactive”.
As to `C1CCC(SSC2CCCCC2)CC1`, the molecule was classed as inactive.
On to `Oc1ccc2c(c1)OC[C@@H](N1CCC(O)(c3ccc(F)cc3)CC1)[C@H]2O`, for which the result was inactive.
In the case of `O=[N+]([O-])C(CO)(CO)CO`, the molecule was classed as inactive.
On to `Cc1nc(C)nc(N2C[C@@H](C)N(c3ccnc([C@@H](C)O)n3)[C@@H](C)C2)n1`, for which the molecule was called inactive.
As for `CCCCCCC(=O)OCC`, the molecule was called inactive.
For the molecule `CCCCCCOCCO`, the molecule was called inactive.
The same measure, in the same setting: the result for `Cc1cccc(C)c1O` reads “inactive”; that for `CCCCCCCCCCCCCCCCCC(=O)O`, “inactive”.
Regarding `Cc1cccc([N+](=O)[O-])c1C`, the call was inactive.
As for `Nc1nc(N)c2nc(CNc3ccc(C(=O)N[C@@H](CCC(=O)O)C(=O)O)cc3)cnc2n1`, the molecule was called inactive.
For the molecule `CC(=O)C(C)=CC1C(C)=CCCC1(C)C` (stereo not given), the molecule was called inactive.
As to `CC1=C(/C=C/C(C)=C/C=C/C(C)=C/CO)C(C)(C)CCC1`, the AC50 was 104 nM (active).
`CC1(C)NC(=O)NC1=O`: the outcome was inactive.
Still for that read-out and setting: the result for `COCCOC[C@H](CC1(C(=O)NC2CCC(C(=O)O)CC2)CCCC1)C(=O)Oc1ccc2c(c1)CCC2` (stereo not given in full) reads “inactive”.
Consider `Cc1c(C(=O)O)c(O)cc2c1C(=O)c1c(O)c([C@@H]3O[C@H](CO)[C@@H](O)[C@H](O)[C@H]3O)c(O)c(O)c1C2=O`, for which the call was inactive.
`Cc1ccc(C(C)C)c(O)c1`: the result was inactive.
In the case of `CCNc1cccc(C)c1`, the result was inactive.
For `CCCCCCCCCCO`, the outcome was inactive.
On the same count and under the same terms, the result for `COC(=O)c1ccc(O)cc1` reads “inactive”.
Regarding `CCc1c(C(=O)NN2CCCCC2)nn(-c2ccc(Cl)cc2Cl)c1-c1ccc(Br)cc1`, the AC50 is 2160 nM (active).
Take `CN1CCCC1=O`: the result was inactive.
Turning to `CC(=O)OC/C=C(\C)CCC=C(C)C`, the result was inactive.
For the molecule `C[C@]12C=CC(=O)C=C1CC[C@@H]1[C@@H]2C(=O)C[C@@]2(C)[C@H]1CC[C@]2(O)C(=O)CO`, the result was inactive.
As for `CC(C)c1ccc(C(=O)N=C(N)N)cc1S(C)(=O)=O`, the outcome was inactive.
Consider `COCCOCCOC`, for which the call was inactive.
Take `CCOC(=O)CCC(=O)OCC`: the result was inactive.
Still for that read-out and setting: for `CCCc1cc(=O)[nH]c(=S)[nH]1` the value was “inactive”; for `Cc1ccc(C)c(O)c1C`, “inactive”.
With `Nc1ccccc1N`, the call was inactive.
Still for that read-out and setting: the result for `O=C(N[C@@H](Cc1ccccc1)[C@@H](O)C(=O)N1C[C@@H](O)[C@@H](O)C1)c1cc2cc(Cl)ccc2[nH]1` reads “inactive”.
The same measure, in the same setting: for `Cc1ccc2ncccc2c1` the value was “inactive”.
Consider `FC(F)(F)C(F)(F)C(F)(F)C(F)(F)C(F)(F)C(F)(F)CCI`, for which the outcome was inactive.
